Measurements published in PubChem BioAssay (NCATS).
Where “and” joins values, the source holds several entries; their conditions need not be identical. Identical values can stand only once. Results filed as inconclusive are left out. Where a call stands in place of a potency, no number is given. Some structures have more than one record in an assay (separate samples or runs), and their calls can disagree. Calls of active or inactive are those of the source. Calls come from the whole dose curve; as a rule, active = well fitted curve in the direction sought with a large enough effect; inconclusive = small, poorly fitted or top-dose-only effect, or another doubt; inactive = no such curve, though single readings can be large; an effect the other way counts as inactive or inconclusive.

Assays:
[1] = P-glycoprotein substrates identified in KB-8-5-11 adenocarcinoma cell line, qHTS therapeutic library screen (AID 1346987); note: nearly all actives have a fitted effect of over 65% in size
In short: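 Compounds are pinned in dose-response onto KB-8-5-11 cells (500 cells/well, colchicine-free medium) and left 72 h at 37 degree C. CellTiter-Glo luminescence then yields AC50 values.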

[2] = NS1 protein of Zika virus - qHTS assay to identify small molecule inhibitors in human HEK 293 cells (AID 1347053); note: nearly all actives have a fitted effect of over 55% in size
In short: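 In this cell-based screen, HEK 293 cultures received compound for one hour before Zika MR766 at MOI = 0.5. NS1 was quantified 24 hours later by TR-FRET, normalized to virus-free wells and infected wells.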

[3] = qHTS of pediatric cancer cell lines to identify multiple opportunities for drug repurposing: Primary screen for TC32 cells (AID 1347089); note: nearly all actives have a fitted effect of over 60% in size
In short: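 qHTS, TC32, 48 h drug treatment, CellTiter-Glo luminescence as a proxy for metabolically active cells; primary top concentration 46 µM (MIPE 11-pt, NPC 8-pt); confirmatory 11-pt.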

[4] = qHTS of pediatric cancer cell lines to identify multiple opportunities for drug repurposing: Primary screen for DAOY cells (AID 1347090); note: nearly all actives have a fitted effect of over 55% in size
In short: (§1)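 Eight- or eleven-point concentration series, 48 h treatment at 37 degrees C in growth media; readout CellTiter-Glo luminescence. Potency and efficacy were taken from the concentration-response curves.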

[5] = qHTS of pediatric cancer cell lines to identify multiple opportunities for drug repurposing: Primary screen for SJ-GBM2 cells (AID 1347091)
In short: as §1

[6] = qHTS of pediatric cancer cell lines to identify multiple opportunities for drug repurposing: Primary screen for A673 cells (AID 1347092); note: nearly all actives have a fitted effect of over 45% in size
In short: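 Luminescence from CellTiter-Glo, taken after 15 min at room temperature, served as the proxy for metabolically active cells following 48 h treatment. Both potency and efficacy were taken from curves fitted to the titration data.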

[7] = qHTS of pediatric cancer cell lines to identify multiple opportunities for drug repurposing: Primary screen for SK-N-MC cells (AID 1347093)
In short: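 Metabolically active cells were quantified by ATP-dependent luminescence (CellTiter-Glo, 15 min at room temperature) following 48 h treatment. Cells had been plated at 500-1,000 per well and settled for 5 h beforehand.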

[8] = qHTS of pediatric cancer cell lines to identify multiple opportunities for drug repurposing: Primary screen for BT-37 cells (AID 1347094)
In short: (§2)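 Following a 5-hour attachment period, cells at 500-1,000/well received compounds and were cultured for 48 hours. CellTiter-Glo was added and luminescence read to estimate viable, metabolically active cells.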

[9] = qHTS of pediatric cancer cell lines to identify multiple opportunities for drug repurposing: Primary screen for NB-EBc1 cells (AID 1347095)
In short: as §2

[10] = qHTS of pediatric cancer cell lines to identify multiple opportunities for drug repurposing: Primary screen for U-2 OS cells (AID 1347096); note: nearly all actives have a fitted effect of over 50% in size
In short: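 Cells (500-1,000/well) in growth media were settled 5 h at 37 degrees C, then given compounds for 48 h. Viability was read as CellTiter-Glo luminescence. Primary runs used MIPE at 11 points (0.78 nM-46 µM) and NPC at 8 points (0.59 nM-46 µM); follow-ups used 11 points.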

[11] = qHTS of pediatric cancer cell lines to identify multiple opportunities for drug repurposing: Primary screen for Saos-2 cells (AID 1347097); note: nearly all actives have a fitted effect of over 40% in size
In short: as §2

[12] = qHTS of pediatric cancer cell lines to identify multiple opportunities for drug repurposing: Primary screen for NB1643 cells (AID 1347099); note: nearly all actives have a fitted effect of over 50% in size
In short: as §2

[13] = qHTS of pediatric cancer cell lines to identify multiple opportunities for drug repurposing: Primary screen for SK-N-SH cells (AID 1347098); note: nearly all actives have a fitted effect of over 65% in size
In short: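 Cells (500-1,000/well) rested 5 h, then received compounds for 48 h; metabolically active cells were measured by CellTiter-Glo luminescence. Final concentrations spanned up to 46 µM (MIPE, 11-point) or 0.59 nM-46 µM (NPC, 8-point) in primary screens, 11-point in follow-ups.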
Potency is the fitted concentration of half-maximal effect.

## CC(=O)NC[C@H]1CN(c2ccc(N3CCOCC3)c(F)c2)C(=O)O1
[1]
  Potency: inactive
[2]
  Potency: inactive
[3]
  Potency: inactive
[4]
  Potency: inactive
[5]
  Potency: inactive
[6]
  Potency: inactive
[7]
  Potency: inactive
[8]
  Potency: inactive
[9]
  Potency: inactive
[10]
  Potency: inactive
[11]
  Potency: inactive
[12]
  Potency: inactive

## CCCCCCCCCCCCCCCCCCCCCCO
[1]
  Potency: inactive
[2]
  Potency: inactive
[3]
  Potency: inactive
[4]
  Potency: inactive
[5]
  Potency: inactive
[6]
  Potency: inactive
[7]
  Potency: inactive
[8]
  Potency: inactive
[9]
  Potency: inactive
[10]
  Potency: inactive
[11]
  Potency: inactive
[12]
  Potency: inactive

## O=C(NC(Cc1cc(=O)[nH]c2ccccc12)C(=O)O)c1ccc(Cl)cc1 (centres undefined)
[1]
  Potency: inactive
[2]
  Potency: inactive
[3]
  Potency: inactive
[4]
  Potency: inactive
[5]
  Potency: inactive
[6]
  Potency: inactive
[8]
  Potency: inactive
[9]
  Potency: inactive
[10]
  Potency: inactive
[11]
  Potency: inactive
[13]
  Potency: inactive

## Nc1cc(C(Cl)=C(Cl)Cl)c(S(N)(=O)=O)cc1S(N)(=O)=O
[1]
  Potency: inactive
[2]
  Potency: inactive
[3]
  Potency: inactive
[4]
  Potency: inactive
[5]
  Potency: inactive
[6]
  Potency: inactive
[7]
  Potency: inactive
[8]
  Potency: inactive
[9]
  Potency: inactive
[10]
  Potency: inactive
[11]
  Potency: inactive
[13]
  Potency: inactive
[12]
  Potency: inactive

## CC1=C(C(=O)O)N2C(=O)[C@@H](NC(=O)[C@H](N)C3=CCC=CC3)[C@H]2SC1
[1]
  Potency: inactive
[2]
  Potency: inactive
[3]
  Potency: inactive
[4]
  Potency: inactive
[5]
  Potency: inactive
[6]
  Potency: inactive
[7]
  Potency: inactive
[8]
  Potency: inactive
[9]
  Potency: inactive
[10]
  Potency: inactive
[11]
  Potency: inactive
[13]
  Potency: inactive
[12]
  Potency: inactive

## Cc1nc2n(c(=O)c1CCN1CCC(c3noc4cc(F)ccc34)CC1)CCCC2
[1]
  Potency: inactive and 8.2 µM (active)
[2]
  Potency: inactive
[3]
  Potency: inactive
[4]
  Potency: inactive
[5]
  Potency: inactive
[6]
  Potency: inactive
[7]
  Potency: inactive
[8]
  Potency: inactive
[9]
  Potency: inactive
[10]
  Potency: inactive
[11]
  Potency: inactive
[13]
  Potency: inactive
[12]
  Potency: inactive

## CC1Cc2ccccc2N1NC(=O)c1ccc(Cl)c(S(N)(=O)=O)c1 (centres undefined)
[1]
  Potency: inactive
[2]
  Potency: inactive
[3]
  Potency: inactive
[4]
  Potency: inactive
[5]
  Potency: inactive
[6]
  Potency: inactive
[7]
  Potency: inactive
[8]
  Potency: inactive
[9]
  Potency: inactive
[10]
  Potency: inactive
[11]
  Potency: inactive
[13]
  Potency: inactive
[12]
  Potency: inactive

## O=c1oc2cc(O)ccc2s1
[1]
  Potency: inactive
[2]
  Potency: inactive
[3]
  Potency: inactive
[4]
  Potency: inactive
[5]
  Potency: inactive
[6]
  Potency: 9.35 µM (active)
[7]
  Potency: 23.5 µM (active)
[8]
  Potency: inactive
[9]
  Potency: inactive
[10]
  Potency: inactive
[13]
  Potency: inactive

## CC(=O)Nc1ccc(O)cc1
[1]
  Potency: inactive
[2]
  Potency: inactive
[3]
  Potency: inactive
[4]
  Potency: inactive
[5]
  Potency: inactive
[6]
  Potency: inactive
[7]
  Potency: inactive
[8]
  Potency: inactive
[9]
  Potency: inactive
[10]
  Potency: inactive
[11]
  Potency: inactive
[13]
  Potency: inactive
[12]
  Potency: inactive

## C[C@H](Cn1cnc2c(N)ncnc21)OCP(=O)(O)O
[1]
  Potency: inactive
[2]
  Potency: inactive
[3]
  Potency: inactive
[4]
  Potency: inactive
[5]
  Potency: inactive
[6]
  Potency: inactive
[8]
  Potency: inactive
[9]
  Potency: inactive
[10]
  Potency: inactive
[11]
  Potency: inactive
[12]
  Potency: inactive

## Cc1nc(Nc2ncc(C(=O)Nc3c(C)cccc3Cl)s2)cc(N2CCN(CCO)CC2)n1
[1]
  Potency: inactive
[2]
  Potency: inactive
[3]
  Potency: inactive
[4]
  Potency: 23.5 µM (active) and 8.41 µM (active)
[5]
  Potency: 18.7 µM (active) and 15 µM (active)
[6]
  Potency: 3.72 µM (active) and 3.35 µM (active)
[7]
  Potency: 18.7 µM (active) and 16.8 µM (active)
[9]
  Potency: inactive
[10]
  Potency: 18.7 µM (active) and 13.3 µM (active)
[12]
  Potency: inactive

## O=C(OC1C[C@H]2CC[C@@H](C1)[N+]21CCCC1)C(O)(c1ccccc1)c1ccccc1 (some centres undefined)
[1]
  Potency: inactive
[2]
  Potency: inactive
[3]
  Potency: inactive
[4]
  Potency: inactive
[5]
  Potency: inactive
[6]
  Potency: inactive
[7]
  Potency: 14.8 µM (active)
[8]
  Potency: inactive
[9]
  Potency: inactive
[10]
  Potency: inactive
[11]
  Potency: inactive
[12]
  Potency: 10.5 µM (active)

## CCC[C@@H]1C[C@@H](C(=O)N[C@@H]([C@H]2O[C@H](SC)[C@H](O)[C@@H](O)[C@H]2O)[C@@H](C)O)N(C)C1
[1]
  Potency: inactive
[2]
  Potency: inactive
[3]
  Potency: inactive
[4]
  Potency: inactive
[5]
  Potency: inactive
[6]
  Potency: inactive
[7]
  Potency: inactive
[8]
  Potency: inactive
[9]
  Potency: inactive
[10]
  Potency: inactive
[11]
  Potency: inactive
[13]
  Potency: inactive
[12]
  Potency: inactive

## Nc1ncn([C@H]2C[C@H](O)[C@@H](CO)O2)c(=O)n1
[1]
  Potency: inactive
[2]
  Potency: inactive
[3]
  Potency: inactive
[4]
  Potency: inactive
[5]
  Potency: inactive
[6]
  Potency: inactive
[7]
  Potency: inactive
[8]
  Potency: inactive
[9]
  Potency: inactive
[10]
  Potency: inactive
[11]
  Potency: inactive
[13]
  Potency: inactive
[12]
  Potency: inactive

## COc1cc2c(N3CCN(C(=O)Nc4ccc(OC(C)C)cc4)CC3)ncnc2cc1OCCCN1CCCCC1
[1]
  Potency: inactive
[2]
  Potency: inactive
[3]
  Potency: inactive
[4]
  Potency: inactive
[5]
  Potency: inactive
[6]
  Potency: 29.6 µM (active)
[7]
  Potency: 23.5 µM (active)
[9]
  Potency: inactive
[10]
  Potency: inactive
[13]
  Potency: 27.1 µM (active) and 17.2 µM (active)

## CN(c1nccc(=O)[nH]1)C1CCN(c2nc3ccccc3n2Cc2ccc(F)cc2)CC1
[1]
  Potency: inactive
[2]
  Potency: inactive
[3]
  Potency: inactive
[4]
  Potency: inactive
[5]
  Potency: inactive
[7]
  Potency: 2.64 µM (active)
[8]
  Potency: inactive
[9]
  Potency: inactive
[10]
  Potency: inactive
[11]
  Potency: inactive
[13]
  Potency: inactive

## CCCOc1ccc2nc(NC(=O)OC)[nH]c2c1
[1]
  Potency: 231 nM (active) and 651 nM (active) and 11.8 nM (active)
[2]
  Potency: 0.0469 µM (active)
[3]
  Potency: 187 nM (active) and 131 nM (active)
[4]
  Potency: 66.8 nM (active) and 14.8 nM (active)
[5]
  Potency: 1 nM (active)
[6]
  Potency: 33.5 nM (active) and 11.8 nM (active)
[7]
  Potency: 0.0422 µM (active)
[8]
  Potency: 123 nM (active) and 27.3 nM (active)
[9]
  Potency: 0.001 µM (active)
[11]
  Potency: 0.0299 µM (active)
[13]
  Potency: inactive

## CCOC(=O)C1=C[C@@H](OC(CC)CC)[C@H](NC(C)=O)[C@@H](N)C1
[1]
  Potency: inactive
[2]
  Potency: inactive
[3]
  Potency: inactive
[4]
  Potency: inactive
[5]
  Potency: inactive
[6]
  Potency: inactive
[8]
  Potency: inactive
[9]
  Potency: inactive
[10]
  Potency: inactive
[11]
  Potency: inactive
[13]
  Potency: inactive
[12]
  Potency: inactive
